Screening data deposited in PubChem BioAssay by National Center for Advancing Translational Sciences (NCATS).
This is a sample that favours compounds with a hit; in the whole collection about 3.3% have one here.
VACV mCherry inh: vaccinia inhibition (mCherry reporter). Vaccinia virus mCherry reporter infection, fluorescence. Potency, µM (titrated, usually from 36.5 µM), for inactives: at the highest dose activity change, negative = inhibition, most hits filed as inhibitors. hit rate 0.63% among 310,000; calls by dose curve; tested in A549 cells; note: nearly all actives have a fitted effect of over 35% in size
HCV inh: blocks hepatitis C virus; Huh7.5.1 HCVcc-Cre infection, luciferase reporter, 44 h; Potency, µM (highest dose often 41.8 µM), without a hit: at the top dose activity change, negative = inhibition, actives largely listed as inhibitors; hit rate 3.4% among 340,000; AID 651820; active = well fitted inhibition curve with a large enough effect; inconclusive = small, poorly fitted or top-dose-only effect, or another doubt; inactive = no such curve, though single readings can be large or run the other way
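Infectious HCV cell culture screen: compound-treated cells (1,000/well, pre-plated 4 h) are infected with HCVcc-Cre at roughly 0.5 moi and grown 44 h. Infection is quantified by luciferase signal after 15 min substrate incubation at room temperature.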
VACV Venus inh: vaccinia inhibition (Venus reporter); Vaccinia virus Venus reporter expression, fluorescence; Potency, µM (titrated, usually from 36.5 µM), for the others: at the highest dose activity change, negative = inhibition, most hits filed as inhibitors; hit rate 0.46% among 330,000; AID 720580; calls by dose curve; tested in A549 cells; note: nearly all actives have a fitted effect of over 30% in size
An asterisk follows results filed as active; i = inactive; ? = inconclusive; . = no result shown; [ ] = another dose, or the depositor's remark. % is set by controls: 0 for no effect and ±100 for the full control effect; potency is the fitted concentration of half-maximal effect.

SMILES | VACV mCherry inh | HCV inh | VACV Venus inh
CCN(CC)S(=O)(=O)c1ccc(NC(=S)NC(=O)C2CCC2)cc1 | -23% | -4% | -13%
Cc1nn(C)cc1CN(C)Cc1ccc(OCC(O)CN2CCCCC2)cc1 (stereo not given) | -19% | ? | -9%
COc1ccccc1NC(=O)Nc1nc(CC(=O)Nc2ccc(F)cc2)cs1 | ? | ? | -23%
CC(C)CC(=O)NC(c1ccccc1)c1c(O)ccc2ccccc12 (stereo not given) | i | 9% | -10%
COc1cc(CCCN2CCNC[C@H]2Cc2cccc3ccccc23)cc(OC)c1OC | -7% | ? | -14%
Cc1cc(Cl)c(OCCCN(C)C)c(Br)c1 | i | -23% | -14%
Cc1ccc2c(c1)CC1(CN2C)C(=O)OC2(CCCCC2)OC1=O | -28% | 18% | ?
CC1CCc2c(sc3ncnc(NCCCOC(C)C)c23)C1 (stereo not given) | -7% | 10µM* | -28%
CCC(=O)c1cc(F)c(N2CCN(S(=O)(=O)c3ccc(C)cc3)CC2)cc1C | -22% | 13µM* | -15%
CCOc1ccccc1OCCCOc1ccc([N+](=O)[O-])cc1Cl | . | 13µM* | -27%
COc1cccc(CNC(=O)c2c(OC)cc(=O)n3c2CCN(C(=O)c2ccc(C)s2)CC3)c1 | i | . | -5%
CC1(CCc2ccc3c(c2)OCO3)NC(=O)c2ccccc2N1 (stereo not given) | . | 24% | .
COc1ccccc1N(C)S(=O)(=O)c1ccc(C(=O)N(C)Cc2cccc(OC)c2OC)cc1 | -12% | . | -17%
COc1ccc(S(=O)(=O)N2CCCCC2)cc1NC(=O)c1ccco1 | -4% | 9% | -3%
Cc1ccc(CSC(Nc2ccc(F)cc2)=C(C#N)C#N)cc1 | -13% | 8.9µM* | ?
Cc1cc(C)c(S(=O)(=O)Oc2ccccc2[N+](=O)[O-])c(C)c1 | ? | 10µM* | -27%
NC(=S)N/N=C\c1ccccc1OCc1ccccc1 | ? | ? | 2.5µM*
Cc1cc(C=C2C(=O)N(C)C(=S)N(C)C2=O)c(C)n1-c1cccnc1 | -6% | 9% | 18%
CN(C)CCCCCCNc1nccc(N2CCN(C)CC2)n1 | -17% | . | -18%
CCN(C(=O)[C@@H]1CCCN1C(=O)c1cccs1)c1nc2cc(Cl)ccc2s1 | -12% | 10µM* | -16%
COc1cccc(CN(C)C(=O)c2cc(S(=O)(=O)NCc3ccccc3)ccc2C)c1OC | -8% | -18% | -19%
CCOC(=O)c1nnn(CC(=O)Nc2cc(C)cc(C)c2)c1C(=O)OCC | -6% | . | 1%
COc1ccc(CCNC(=O)c2cc3c(=O)n4cccc(C)c4nc3n2C)cc1 | -7% | . | -10%
CC(=O)c1c(C(C)=O)c(C)n(Cc2ccc(Cl)cc2)c1C | ? | ? | -20%
Cc1ccc(C)c(C(=O)COc2ccccc2[N+](=O)[O-])c1 | 0% | -3% | -7%
SMILES | VACV mCherry inh | HCV inh | VACV Venus inh
CCc1c(C(=O)NCc2ccccc2Cl)[nH]c(C)c1C(C)=O | i | -23% | -15%
Cc1cc(Cl)c2oc(C(=O)NC3CCC(O)CC3)c(C)c2c1 (stereo not given) | . | 14µM* | .
Cc1ccc(C)c(NC(=O)Cn2c(=O)n(CCCS(=O)(=O)C3CCCCC3)c(=O)c3ccccc32)c1 | -8% | . | -9%
CCc1ccccc1NC(=O)CN1CCN(C(=O)CNC(=O)Cc2cccc3ccccc23)CC1 | . | 11µM* | .
COc1cccc(/C=C/C(=O)NCc2ccc(S(N)(=O)=O)cc2)c1 | -9% | 10µM* | -5%
CCCCOc1ccc(C(=O)C(CN2CCOCC2)c2ccccc2)cc1 (stereo not given) | 16µM* | ? | ?
COC(=O)C1C2CC3c4[nH]c5cc(OC)ccc5c4CCN3CC2CC(OC(=O)CC(C)=O)C1OC (stereo not given) | ? | -11% | 46%
COc1ccc(N(CC(=O)N2CCOCC2)S(C)(=O)=O)cc1OC | i | 2% | -4%
O=C(c1ccc(Cl)cc1)N1CCC(C(=O)N2CCCc3ccccc32)CC1 | i | 3% | -12%
Cn1cnc([N+](=O)[O-])c1Sc1nc(N)nc2c1ncn2Cc1ccccc1 | 13µM* | ? | ?
COc1ccc([C@H]2C[C@@H](O)[C@H](n3cc(COC(=O)c4ccccc4)nn3)CN2CC2CCCCC2)cc1 | -14% | . | ?
Cc1ccc(-c2[nH]ncc2CNCc2ccccc2)cc1 | -26% | . | -22%
CCOc1ccc(C(=O)NCCC2=CCCCC2)cc1OCC | -5% | 5µM* | -4%
CCOc1ccc2c(c1)c(N=NC(N)=S)c(O)n2C | . | 1% | .
CC(=O)C[C@H]1c2cc(F)cc(F)c2S(=O)(=O)N1C1CCN(Cc2ccccc2)CC1 | -9% | . | -11%
CCn1cc(C2N3CC4(CC)CN2CC(CC)(C3)C4=O)c2ccccc21 (stereo not given) | -13% | . | -15%
CN1CCN(CCCNC(=O)c2ccc(/C=C3\Oc4ccccc4N(Cc4ccccc4F)C3=O)cc2)CC1 | . | 14µM* | .
O=C(c1cccs1)N(Cc1ccco1)c1ccc(O)cc1 | 2% | . | -14%
COc1cc(C(=O)NCc2cc(C)nc3ccccc23)cc(OC)c1OC | i | -4% | -2%
Cc1cccc(-n2c(/C=C/c3ccccc3O)nc3ccccc3c2=O)c1 | -24% | . | ?
Cc1nc2ccccc2n1CCOc1ccccc1 | -2% | ? | -10%
CCC(=O)Nc1sc(Cc2ccc3c(c2)OCO3)c(C)c1C(N)=O | . | -19% | .
Cc1cc(N/N=C/c2ccccc2)nc(N2CCOCC2)n1 | -17% | ? | -6%
Cc1c(NC(=O)/C=C/c2cn(-c3ccccc3)nc2-c2ccc(F)cc2)c(=O)n(-c2ccccc2)n1C | ? | 11µM* | -16%
COc1ccccc1NS(=O)(=O)c1cccc(C(=O)N2CCCC2)c1 | . | 10% | .
SMILES | VACV mCherry inh | HCV inh | VACV Venus inh
O=C(O)CCC(=O)NNc1ncnc2ccccc12 | i | 16% | -6%
C=CCN1CC[C@]23c4c5ccc(O)c4OC2C(=O)CC[C@]3(O)C1C5 (stereo not given in full) | -12% | . | -8%
CN(C)S(=O)(=O)c1cccc(C(=O)NCC(=O)NC2CCN(Cc3ccccc3)CC2)c1 | i | -24% | 9%
Cc1ccc(NC(=O)CN2C(=O)C(C)(C)c3cc(S(=O)(=O)N4CCCCC4)ccc32)c(Br)c1 | -6% | . | -11%
COc1ccc(S(=O)(=O)N2CCOC2CNC(=O)C(=O)NCCCN2CCOCC2)cc1OC (stereo not given) | -11% | 20% | -10%
O=C(c1ccc(F)cc1F)N1CCCC(c2nc(-c3cccs3)no2)C1 (stereo not given) | -11% | -3% | -5%
COc1ccc(N2CCN(S(=O)(=O)c3ccc4c(c3)CCCC4)CC2)c([N+](=O)[O-])c1 | -13% | 5µM* | ?
COCC(C)NS(=O)(=O)c1ccc(C(=O)NC(Cc2ccccc2)c2ccccc2)cc1 (stereo not given) | -24% | 2% | -17%
NC(=S)N=Nc1c(O)n(CCCl)c2ccccc12 | ? | ? | 1µM*
CN(C)c1cc(N/N=C/c2ccc(Cl)cc2)nc(N(C)C)n1 | . | 7.1µM* | .
